High-throughput results as filed in PubChem BioAssay.
Only some compounds are listed: those with a hit (about 12% of all), similar ones and a draw of the others.
Pf growth 96h: inhibits malaria parasite growth, 96 h; P. falciparum luciferase reporter growth, 96 h; Potency, µM (series often up to 28.7 µM), for the others: at the top dose activity change, negative = inhibition, most hits filed as inhibitors; 6.9% of 320,000 active; also: % is scaled to controls: 0 for no effect and ±100 for the full control effect
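Delayed-death screen, second-generation endpoint: infected erythrocytes, 2% hematocrit, 0.05% parasitemia final; 96 hours at 37 C, 5% CO2; luciferase detection reagent; luminescence decrease equals reduced growth.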
SARS PLP yeast: inhibitors of SARS-CoV papain-like protease in yeast. S. cerevisiae expressing SARS-CoV PLpro, growth rescue. Potency, µM (highest dose often 32.9 µM), inactives show top-dose activity, positive = growth rescue, most hits filed as activators. 0.19% of 330,000 active. AID 485353; calls by dose curve; also: 0% is about no effect; nearly all actives have a fitted effect of over 55% in size
Pf growth 48h: inhibits P. falciparum growth in the first generation, 48 h | AID 504832 | 5.9% of 310,000 active | Potency, µM (top dose mostly 28.7 µM), for inactives: at the highest dose activity change, negative = inhibition, usual class: inhibitors | P. falciparum luciferase growth in erythrocytes, 48 h; also: % is scaled to controls: 0 for no effect and ±100 for the full control effect
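Compounds are pin-transferred into medium, infected erythrocytes (2% hematocrit, 0.1% parasitemia final) are added, and plates sit one parasite generation at 37 C in 5% CO2. Detection reagent is then added and luminescence measured.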
HCV inhibitor: blocks hepatitis C virus; Huh7.5.1 HCVcc-Cre infection, luciferase reporter, 44 h; 3.4% of 340,000 active; AID 651820; Potency, µM (series often up to 41.8 µM), for the others: at the highest dose activity change, negative = inhibition, actives largely listed as inhibitors; also: % is scaled to controls: 0 for no effect and ±100 for the full control effect
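Compounds are dispensed onto cells plated 4 h earlier at 1,000 per well, with HCVcc-Cre virus (about 0.5 moi) added next. Following 44 h of culture, luminescent signal is measured for 15 sec after 15 min with substrate at room temperature.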
NS1 inh: inhibitors of influenza NS1 protein function | Potency, µM (titrated, usually from 46.1 µM), for the others: at the top dose activity, positive = more growth | 0.4% of 270,000 active; calls by dose curve; also: actives are rising curves; nearly all actives have a fitted effect of over 50% in size
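Read-out: OD600 growth recovery of NS1-expressing budding yeast. Cells grown overnight at 30C in -URA glucose medium, washed, resuspended and diluted 1:100 in 2% galactose assay medium, pH 6.0. Same strain lacking NS1 served as positive control.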
AMA1-RON2 inh: disrupts binding of P. falciparum AMA1 to RON2 | 0.2% of 360,000 active | AID 720542 | Potency, µM (doses to about 58.2 µM), without a hit: at the top dose activity change, negative = inhibition, actives largely listed as inhibitors | AlphaScreen AMA1-biotinylated RON2 peptide binding;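 also: 0% = vehicle wells and -100% = peptide control; nearly all actives have a fitted effect of over 45% in size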
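AMA1 (3D7) with his tag at 25 nM final met compounds first, then biotinylated RON2 peptide at 25 nM; detection used donor plus acceptor beads, 10 µg/mL apiece, read by AlphaScreen after 30 min at room temperature.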
* = called active by the depositor; ? = inconclusive; · = no result given; [ ] = another dose, or the depositor's remark. Unless noted, calls follow the shape of the dose curve; as a rule, active = well fitted curve in the direction sought with a large enough effect; inconclusive = small, poorly fitted or top-dose-only effect, or another doubt; inactive = no such curve, though single readings can be large; an effect the other way counts as inactive or inconclusive. Potency is read from the fitted curve at half-maximal effect.

SMILES	Pf growth 96h	SARS PLP yeast	Pf growth 48h	HCV inhibitor	NS1 inh	AMA1-RON2 inh
COc1ccccc1Nc1nc(C)cc(C)n1	?	26%	1%	-20%	2%	1%
CN(C(=O)c1ccc(NC(=O)Cc2cccc(NC(=O)C3CCCN(C(=O)CCc4ccccc4)C3)c2)cc1)C1CCCC1 (configuration not stated)	?	-2%	0.12µM*	?	·	-2%
CCc1nnc(NC(=O)c2ccc(S(=O)(=O)N(CC)Cc3ccccc3)cc2)o1	106%	?	35%	?	-262%	44%
CCCc1nc2ccccc2c(C(=O)OCC(=O)NCc2ccc3c(c2)OCO3)c1CC	8.3µM*	-32%	10µM*	?	2%	6%
NC(=O)NC(CC(=O)OCC(=O)Nc1nnc(-c2ccccc2)o1)c1ccc(Cl)cc1 (configuration not stated)	·	·	·	·	·	165%
CCOC(=O)c1c(-c2ccccc2)oc2ccc(OC(C)=O)cc12	34%	-16%	6%	11µM*	-8%	28%
C/C(=N\NC(=S)Nc1cc(S(=O)(=O)N2CCOCC2)ccc1Cl)c1ccc(N2CCOCC2)cc1	1.9µM*	-1%	1.7µM*	-22%	3%	117%
Cc1ncc([N+](=O)[O-])n1CC(C)O (configuration not stated)	-9%	-5%	-3%	2.8µM*	3%	11%
CC(C)CCOC(=O)C[N+](C)(C)CCOC1CC2CCC1(C)C2(C)C (configuration not stated)	246%	-3%	?	-5%	·	1%
CCNC(=O)C12CCC(C)(C(=O)O1)C2(C)C (configuration not stated)	15%	0%	17%	5%	4%	0%
CCn1c(=NC(=O)CS(=O)(=O)c2ccc(C)cc2)sc2cccc(OC)c21	?	-4%	?	?	·	10%
C=CCN1C=C2C(=O)C(C)(OC(=O)CCC(=O)OC)C(=O)C(Br)=C2C=C1c1ccc(OC)cc1 (configuration not stated)	?	0%	15µM*	?	-2%	-24%
C=CCc1cc(/C=C2/NC(=O)N(CC(=O)OC)C2=O)cc(OC)c1O	?	2%	?	?	·	4%
CCOc1ccc(N(C(C)C(=O)N2CCOCC2)S(C)(=O)=O)cc1 (configuration not stated)	168%	-2%	-4%	26%	-2%	-6%
CC(C)NC[C@@H](O)COc1cccc2ccccc12	?	·	9.3µM*	-14%	0%	0%
N#CC1=C(N)Oc2cc(N)ccc2C1c1ccc(F)cc1F (configuration not stated)	5.9µM*	-5%	1%	?	?	-7%
O=C(Nc1nc(-c2ccccn2)cs1)c1ccc(S(=O)(=O)N2CCCCC2)cc1	2.3µM*	-3%	3.3µM*	·	-69%	·
COc1cccc(C(=O)OCCN2CCOCC2)c1	11%	0%	15%	-4%	4%	3%
OCCOCCOCCO	-10%	·	-6%	·	·	·
CC(=O)Nc1c(C)ccc(CNC(=O)COc2cc(C)ccc2C)c1C	-17%	1%	-6%	-7%	13%	5%
COc1ccc(OC)c(NC(=O)CCCCCn2nnc3ccccc3c2=O)c1	-11%	0%	-9%	?	-3%	2%
COc1ccc(NC(=O)CSc2nccn2Cc2ccc(F)cc2)cc1	13%	-5%	3%	·	-26%	-10%
COc1cccc(C(=O)NCc2ccco2)c1	10µM*	1%	0%	6%	7%	0%
CC(C)COC(=O)N1C[C@H](O)C[C@H]1C(=O)Nc1ccc(Cl)cc1	24%	-2%	27%	4%	1%	-1%
O=C(NCCN1CCC(n2c(=O)[nH]c3ccccc32)CC1)N1c2ccccc2Sc2ccccc21	·	·	·	·	·	-18%
SMILES	Pf growth 96h	SARS PLP yeast	Pf growth 48h	HCV inhibitor	NS1 inh	AMA1-RON2 inh
COc1ccc(NC(=S)N/N=C/c2cccn2Cc2ccc(F)cc2Cl)cc1	?	0%	3.7µM*	?	·	-25%
COc1cc2c(cc1OC)CN(C1CCC(C)CC1)CC2 (configuration not stated)	?	5%	?	7%	-3%	8%
COc1ccc(CS(=O)(=O)CC2(O)CCN(C(=O)c3cccc(C(F)(F)F)c3)CC2)cc1	3%	1%	15µM*	-3%	·	-13%
Cc1cc(C)c(C(=O)/C=C/c2ccc3c(c2)OCO3)c(=O)[nH]1	69%	0%	0%	?	7%	-18%
CC1=C(C(=O)OC(C)C)C(c2cccc([N+](=O)[O-])c2)C(C(=O)OC2CN(C(c3ccccc3)c3ccccc3)C2)=C(N)N1 (configuration not stated)	-3%	·	7.6µM*	·	·	·
Cc1ccc(NS(=O)(=O)c2ccc3c(c2)NC(=O)CCS3)c(Cl)c1	?	1%	4.7µM*	6%	11%	-1%
O=C(CSc1nn(-c2ccc(Cl)cc2)c(=S)s1)N1CCN(C(=O)c2ccco2)CC1	-14%	-2%	4.7µM*	-25%	-55%	-8%
CC(C)c1[nH]nc2c1C(C(C)C)C(C#N)=C(N)O2 (configuration not stated)	7.4µM*	4%	-12%	-1%	1%	-20%
O=C(NCc1ccccn1)c1ccc(Cl)c(S(=O)(=O)Nc2ccccc2C(=O)NCc2ccccn2)c1	9.3µM*	-4%	12µM*	32%	-5%	30%
CCN1CCN(C(=O)c2ccc(CNS(=O)(=O)c3cccc(OC)c3)cc2)CC1	?	1%	14%	17%	15%	3%
COc1ccc(CN2CC(=O)N(c3ccc(C)c(C)c3)C2=S)cc1OC	6%	-6%	?	4%	·	-10%
CC(=O)c1ccc(NC(=O)C(C)n2nc(-c3ccccc3)c3cc(Cl)ccc32)cc1 (configuration not stated)	1.2µM*	-1%	?	?	9%	0%
O=C(O)[C@H](Cc1ccccc1)N1C(=O)c2ccccc2C1=O	·	·	·	·	1%	·
Cc1ccc2oc(=O)c3cnn(CC(=O)N4CCc5ccccc5C4)c3c2c1	2.6µM*	5%	·	24%	-148%	11%
CC(C)(C)OC(=O)N1CCN(C(=O)c2nc[nH]c2C(=O)N2CCN(c3ccccc3)CC2)CC1	21%	8%	22%	-7%	·	-1%
CC(C)c1ccc(C(=O)CSc2n[nH]c(-c3ccncc3)n2)cc1	2.6µM*	-32%	·	-24%	-221%	11%
Cc1ccc(NC(=O)C2CCCN(S(=O)(=O)c3c(C)noc3C)C2)cc1F (configuration not stated)	2.3µM*	3%	?	-4%	-1%	58%
Cc1nc(N2CCN(c3ccccn3)CC2)c2c(C)c(C(=O)Nc3ccc(F)cc3Cl)sc2n1	14%	5%	?	?	-1%	5%
